A number with no mark means an inactive call. Calls of active or inactive are those of the source.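 How the source made its calls: active means mean z-score across replicates of 1.96 or higher in either the MELAS or the Rieske mutant cell line; inactive means the rest.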
Experiment: MELAS cybrid and Rieske KO viability enhancers – cell-based, MELAS cybrids, Rieske KO mouse fibroblasts, CellTiter-Glo, primary screen (AID 1508586);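 further: test concentration not given here; z relative to plate mean and SD of compound and empty wells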
Conditions: MELAS cybrid survival, low glucose, CellTiter-Glo 48 h; active compounds read high

SMILES | z-score
Cc1ccc(Cl)cc1NC(=O)N[C@H]1C[C@H]2C(=O)N[C@H](C(C)C)C(=O)N2C1 | -0.17
CC(C)/C=C/CNc1cc(C(=O)NCc2cn3ccccc3n2)cc(S(=O)(=O)NC(C)C)c1 | 1.64
COc1ccc(CN2C[C@@H](CN3CCOCC3)C[C@@H](C(=O)NCC(C)C)C2)cc1OC | 0.036
COCCCNC(=O)c1nn(C)c2c1CN(C(=O)Cc1c(C)[nH]c3c(F)cccc13)CC2 | -0.326
COC(=O)c1c(NC(C)=O)c2cc(NCc3sccc3C)cnc2n1CC1CCCO1 (stereo not given) | 0.213
O=c1c(-c2ccccc2Cl)cc2c(n1Cc1ccncc1)CCN(Cc1ccnc3ccccc13)C2 | -0.09
Cc1nc2sccn2c1CN1CCC2(CC1)C(=O)N(CC(C)C)C(=O)N2CCc1ccccc1 | -0.397
CCC(CC)CNc1cc(C(=O)NCCN(C)C)cc(S(=O)(=O)Nc2ccc(OC)cc2)c1 | -0.364
Cc1ccc(-c2cc(C(=O)NCc3c(C)nn(C)c3C)cc(S(=O)(=O)N3CCOCC3)c2)s1 | -0.303
COc1cccc(COC2CN(CCc3ccccc3)C(=O)CN(C(=O)CN3CCOC3=O)C2)c1 (stereo not given) | -0.0866
CN1CCCC1CCNC(=O)[C@H]1CNC[C@@H](COc2cccc(F)c2)C1 (stereo not given in full) | -0.0942
COc1ccc(/C=C/CN2CCc3c(cc(-c4cccc(-n5nc(C)cc5C)c4)c(=O)n3C)C2)cc1 | -0.672
CCc1cc(C(=O)N2CC(=O)N(Cc3ccc(OC)cc3)CC(OCc3ccncc3)C2)n(C)n1 (stereo not given) | -0.128
CC(C)CCN1C(=O)N(CC(N)=O)C(=O)C12CCN(Cc1nc3ccccc3s1)CC2 | -0.288
CC(C)CCNc1cc(C(=O)N[C@H]2CCCCNC2=O)cc(S(=O)(=O)NC(C)C)c1 | -0.205
Cc1ccccc1CN[C@H]1C[C@H]2C(=O)N[C@@H]([C@@H](C)O)C(=O)N2C1 | 0.0812
CCn1nc(C(=O)N2CCCC2)c2c1CCC(NCCC1=CCCCC1)C2 (stereo not given) | 1.1
COCC(=O)Nc1c(C(=O)OC)n(C)c2ncc(NCc3cnn(C)c3C)cc12 | -0.241
Cc1csc(-c2cc(C(=O)NCCC3CCCN3C)cc(S(=O)(=O)N3CCOCC3)c2)c1 (stereo not given) | 4.59 (active)
CN1CCCc2cc(C(=O)N3CC(=O)N(Cc4ccccc4)CC(OCc4ccccn4)C3)ccc21 (stereo not given) | -0.626

SMILES | z-score
COC(=O)c1c(NC(=O)C2CCCO2)c2cc(NCc3ccccn3)cnc2n1CCc1ccccc1 (stereo not given) | -0.44
CCN1CCN(C(=O)c2cc(-c3cc(C)cs3)cc(S(=O)(=O)N3CCOCC3)c2)CC1 | -0.416
CC(C)C[C@H]1NC(=O)[C@H]2CN(C(=O)OCc3ccccc3)CCN2C1=O | -0.0626
CN1CCCC1CCNC(=O)c1cc(-c2ccccc2)cc(S(=O)(=O)N2CCSCC2)c1 (stereo not given) | -0.508
O=C1N[C@H](CO)C(=O)N2CCN(C(=O)c3ccc(F)cc3)C[C@H]12 | 1.91
CCn1nc(C(=O)N2CCCC2)c2c1CCC(N1CCN(c3ccccc3OC)CC1)C2 (stereo not given) | -0.423
CCc1nc(CNc2cc(C(=O)N[C@H](C)c3ccc(OC)cc3)cc(S(=O)(=O)N(C)C)c2)c(C)[nH]1 | -0.507
COC(=O)c1c(NC(=O)CCc2ccccc2)c2cc(NC(C)C(C)(C)O)cnc2n1C (stereo not given) | -1.19
C=CCn1nc(C(=O)N2CCOCC2)c2c1CCC(NCc1ccc(Cl)s1)C2 (stereo not given) | -0.625
COc1cc(CN2CCc3c(cc(Cc4ccccc4C)c(=O)n3CC3CC3)C2)ccc1O | -0.322
CC(=O)c1cccc(-c2cc3c(n(C)c2=O)CCN(C(=O)c2ccc4[nH]c5c(c4c2)CCCC5)C3)c1 | -0.0854
COc1cc(/C=C/CN2CC(=O)N(C(C)C)CC(OCc3noc(C)n3)C2)ccc1O (stereo not given) | -0.167
COc1cccc(C(=O)N2CCN3C(=O)[C@H](C(C)C)NC(=O)[C@H]3C2)c1 | -0.0303
CCc1cc(C(=O)N2CCc3c(c(C(=O)N4CCN(c5ccccc5)CC4)nn3CC)C2)n(C)n1 | -0.699
COCCn1c(C(=O)OC)c(NC(=O)c2ccco2)c2cc(NC3CCc4ccccc4C3)cnc21 (stereo not given) | 9.06 (active)
CCn1cc(CN2CCN3C(=O)[C@@H]4C[C@@H](O)CN4C(=O)[C@H]3C2)c(C)n1 | -0.258
COc1ccc(CN2C[C@@H](CN3CCOCC3)C[C@@H](C(=O)NCC3CCCO3)C2)cc1OC (stereo not given in full) | 0.0226
CN1CC(=O)N2CCN(C(=O)NCc3ccccc3)C[C@@H]2C1=O | -0.0344
CC(C)CN1CC(OCc2cccc(F)c2)CN(Cc2cccn2-c2ncccn2)CC1=O (stereo not given) | -0.291
CC(C)C[C@H]1C(=O)N2CCN(Cc3cnn(-c4ccccc4)c3)C[C@@H]2C(=O)N1C | 0.221

From PubChem BioAssay
